Screens (PubChem BioAssay)
The list is not random: actives were taken first. Their share in the collection is about 3.6%.
Pf apPOL block: Pf-apPOL DNA polymerase inhibition. Recombinant Pf-apPOL, molecular beacon fluorescence, 1.5 h. inhibition, % at 10 µM. AID 1794808. 0.25% of 210,000 active
mHTT-CaM PPI inh: mHTT-calmodulin interaction abrogation | P42858 | AlphaScreen His-mHTT/GST-CaM binding, luminescence | inhibition, % at 15 µM | 3.6% of 190,000 active | AID 1671202
Hits are given with their value; 0 = inactive; - = no result given; + = active, no number; ! = a repeat was not active. Rule as the data show it: active = inhibition above about 50%; inactive = the rest.

SMILES	Pf apPOL block	mHTT-CaM PPI inh
O=C(CC1(O)C(=O)N(Cc2ccc(Cl)cc2)c2ccccc21)c1cccc([N+](=O)[O-])c1 (stereo not drawn)	0	92.9
O=C1C([N+](=O)[O-])=C(O)c2cccc3cccc1c23	70.3	-
CCC(=O)c1ccc(N2CCN(C(=O)c3cc(F)c(F)cc3C)CC2)c(F)c1	0	0
O=C1S/C(=C\c2ccc(F)cc2)C(=O)N1CN1CCCCC1	0	0
O=C(c1ccc2c(c1)C1C=CCC1C(c1ccc([N+](=O)[O-])cc1)N2)N1CCCC1 (stereo not drawn)	0	0
Cc1ccc(CN2CCCn3nc(C(=O)NCc4ccc(Cl)cc4)cc3C2=O)cc1	0	0
O=C(Nc1nc(-c2ccccc2)cs1)c1ccncc1	0	0
COc1cc(NC(=O)N2c3ccccc3Sc3ccccc32)cc(OC)c1	0	0
Nc1nnnn1/N=C/c1cc(Br)ccc1O	-	+
CCOc1ccc(/C=C2/C(=O)ON=C2C)cc1Br	0	0
O=c1c2c(nc3n1CCS3)-c1ccccc1CC21CCCC1	0	0
Cn1nc(-c2nc(C3CC3)no2)c2c1CCN(S(=O)(=O)c1ccccc1)C2	0	0
O=C(NCC1CCCO1)c1cc2n(n1)C(C(F)(F)F)CC(c1ccc(Cl)c(Cl)c1)N2 (stereo not drawn)	0	54
O=C(CC1Nc2cccc3cccc(c23)NC1=O)Nc1cccc(C(F)(F)F)c1 (stereo not drawn)	0	50.7
O=C(Nc1ccc(F)cc1)c1cnc(-c2ccccc2)nc1-c1ccncc1	0	0
CC(=O)c1ccc([C@@H]2C[C@]34CNS(=O)(=O)[C@H]3C[C@H]2O4)cc1	0	0
CC1CCCCN1c1nc(Cl)nc(N2CCCCC2C)n1 (stereo not drawn)	0	100
COc1ccccc1NC(=O)Nc1ccc(Cl)c(Cl)c1	0	0
CNC(=O)c1c(N=Cc2ccccc2O)sc2c1CCCC2	0	61.0
CC(=O)NC1=NC(=O)/C(=C\c2ccc(F)cc2F)S1	0	0
CCC1CN(C(=O)NC2CCCC2)c2cc(C)ccc2O1 (stereo not drawn)	0	0
CC(=O)N1N=C(c2ccc([N+](=O)[O-])cc2)CC1c1ccccc1 (stereo not drawn)	0	0
CN1CCN(c2ccc(Nc3cn[nH]c(=O)n3)cc2)CC1	-	0
N#CCCSc1ccccc1NC(=O)C=CC(=O)O	0	-
NS(=O)(=O)c1ccc(N2CCOCC2)c([N+](=O)[O-])c1	0	-
SMILES	Pf apPOL block	mHTT-CaM PPI inh
COC1=Nc2ccccc2/C1=C/N(C)C	0	0
COc1ccc(N2C(=O)C3C(c4ccc(OC)cc4O)NC(CC(C)C)(C(=O)O)C3C2=O)cc1 (stereo not drawn)	0	0
CC1CCN(S(=O)(=O)c2ccc(C(=O)Nc3nc4c(s3)Cc3ccccc3-4)cc2)CC1	0	0
CCOc1ccc(-c2ncnn2-c2ccc([N+](=O)[O-])cc2)cc1	0	0
O=C1NN(c2ccc(Br)cc2)C(=O)/C1=C/c1cc([N+](=O)[O-])ccc1Cl	0	89
O=C1c2ccccc2NC(c2cccs2)N1c1ccccc1 (stereo not drawn)	0	0
O=[N+]([O-])c1cccc(/C=C/c2nc(C=Nc3ccc(O)cc3)c(O)o2)c1	0	50
CCCSc1nnc2c(n1)OC(c1cc(OC)c(O)c(OC)c1)Nc1ccccc1-2 (stereo not drawn)	0	0
Cn1ccnc1SCc1cc(=O)c(OC(=O)C2(c3ccc(Cl)cc3)CCCC2)co1	0	88
COc1ccc(C2CC(c3ccc(Br)cc3)=NN2C(=O)CCN2CCOCC2)cc1 (stereo not drawn)	0	66
Cc1nc(C)c2c(n1)N(CC1CCCCC1)C(=O)CC2	50	0
COc1ccc(-c2nc3ccccn3c2NC(=O)c2ccc(Cl)c([N+](=O)[O-])c2)cc1	0	0
Cn1c(C(=O)NCc2ccccc2)cc2c1CCN(Cc1ccccc1)C2	0	63
Cc1ccc(-n2c(SCC(=O)Nc3cccc(F)c3)nc3c(c2=O)SCC3)cc1	0	0
COc1cccc(C2Nc3ccccc3NC3=C2C(=O)CC(c2ccccc2)C3)c1OC (stereo not drawn)	0	0
COc1ccc(/C=C2/C(=O)N(c3ccc(Cl)c(Cl)c3)N=C2C)cc1[N+](=O)[O-]	0	0
CCC(=O)NC1CCc2[nH]c3ccc(C)cc3c2C1 (stereo not drawn)	0	0
Nc1nc2ccccc2n1Cc1ccc(Br)cc1	0	0
CC(=O)Nc1ccc(NC(NC(=O)c2cccs2)C(=O)c2ccccc2)cc1 (stereo not drawn)	0	0
O=[N+]([O-])c1ccccc1CNc1ccc(F)c(Cl)c1	0	0
Nc1nonc1C(=O)NCCNS(=O)(=O)c1ccc(Cl)cc1	0	0
COc1ccc(-n2nc(C(=O)Nc3ccc(F)cc3)c3ccccc3c2=O)c(OC)c1	0	0
Cc1ccc(C2(O)NC(S)=C(C#N)C(c3ccc(F)cc3)C2[n+]2ccccc2)cc1 (stereo not drawn)	0	82
CCOC(=O)C(NCCOC)(NC(=O)c1ccccc1Cl)C(F)(F)F (stereo not drawn)	0	-
Cc1cc(OC(=O)c2ccno2)cc(C)c1Cl	0	-
SMILES	Pf apPOL block	mHTT-CaM PPI inh
O=C(Nc1ccccc1)N1CCc2c(nc3cc(-c4ccccc4Cl)[nH]n3c2=O)C1	0	0
COC(=O)c1c[nH]c2ccccc12	0	-
CC(=O)N(C)Cc1nn(-c2ccccc2)c2c1CN(Cc1ccccc1F)CC2	0	68.0
CCCCN(CC)S(=O)(=O)c1ccc(C(=O)Nc2nc(-c3ccccn3)cs2)cc1	0	96.0
CCC(=O)c1ccc(OCC(O)CN(CC)Cc2ccccc2)cc1 (stereo not drawn)	0	0
COc1c(Cl)cc(Cl)c(OC)c1C(=O)ON=C(N)c1ccc([N+](=O)[O-])o1	0	-
Cn1c(C(=O)NCCCN2CCCCC2)cc2c1CCN(Cc1ccccc1)C2	0	93
O=C(NNc1nccc(C(F)(F)F)n1)c1cc(C(F)(F)F)cc(C(F)(F)F)c1	0	-
O=C(NCCn1ccc2ccccc21)c1c(F)cccc1Cl	0	0
CCc1ccc(NC(=O)c2ccc(OC)c(Br)c2)cc1	0	0
CCOc1ccc(C(=O)N2CC(=O)Nc3ccc(C)cc3C2c2ccc(F)cc2)cc1OCC (stereo not drawn)	0	65
CC1C(=O)N(Cc2cn(CCC3OCCO3)nn2)CCS(=O)(=O)N1Cc1ccc(-c2cccc(CO)c2)cc1 (stereo not drawn)	0	0
COc1ccc(OC)c(N2C(=O)CC(Sc3nc4ccccc4s3)C2=O)c1 (stereo not drawn)	0	51!
Cn1c(C(=O)NC(C)(C)C)cc2c1CCN(Cc1cccc(F)c1)C2	0	0
COc1ccc(-n2c(NN)nc3sc4c(c3c2=O)CCCC4)cc1	0	61
Cc1ccc(OCC(O)Cn2cnc3ccccc32)cc1 (stereo not drawn)	0	0
O=C1C(=Cc2cccc(Br)c2)Oc2c1ccc1c2CN(Cc2ccncc2)CO1	0	0
COc1cccc2sc(N(CCN(C)C)C(=O)CSc3ccc(F)cc3)nc12	0	0
Cc1cccc(C2=NN(C(=O)CN3CCOCC3)C(c3ccccc3F)C2)c1 (stereo not drawn)	0	0
O=C1N=C(c2ccccc2)S/C1=C\c1cccs1	0	62
